The results in this text go back to PubChem BioAssay (NCATS).

Molecules are shown by their SMILES. Unmarked numbers belong to inactive results. Inconclusive results are not listed. Calls of active or inactive are those of the source. The call rests on the fitted dose curve; in most records, active means well fitted curve in the direction sought with a large enough effect; inconclusive means small, poorly fitted or top-dose-only effect, or another doubt; inactive means no such curve, though single readings can be large; an effect the other way counts as inactive or inconclusive.

Test [1] has as its target Lysine-specific demethylase 5B (Homo sapiens) (UniProt Q9UGL1). The test is described as follows: Optimization screen for KDM5B Histone Demethylases FDH coupled qHTS against the LOPAC library (AID 1347166). Further: 0% is about no effect. In a few lines:
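KDM5BDeltaAP (200nM final) preincubated 10 min with compound, then 12.5uM H3K4Me3, 25uM a-ketoglutarate, ascorbate, Fe(II), NAD+ and FDH added; 50mM HEPES pH 7.5, 0.01% Tween-20. NADH fluorescence (340/450 nm) change over 30 min, room temperature.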
For orientation: Quantitative high-throughput screening tests each substance at several concentrations.

The nature of test [2]: qHTS to identify inhibitors of the type 1 interferon - major histocompatibility complex class I in skeletal muscle: primary screen against the NCATS LOPAC collection (AID 1347405).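 Further: lytic HiBiT luminescence reporting HLA-B protein level; on the % scale 0 is the no-effect control and ±100 the full control effect.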 The essentials:
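Luminescence from HiBiT fused to endogenous HLA-B in CRISPR-engineered human myoblasts served as the read-out. Cells received 4.0 ng/ml IFN-beta plus compound (seven concentrations, 1:4.3 steps, highest 46 uM final) for 24 hrs before lytic detection.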

Test [3] can be described thus: qHTS to identify inhibitors of the type 1 interferon - major histocompatibility complex class I in skeletal muscle: primary screen against the NCATS Pharmaceutical Collection (AID 1347407).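 Further: luminescence of HiBiT knocked into endogenous HLA-B as interferon-induced MHC class I level; on the % scale 0 is the no-effect control and ±100 the full control effect.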 The essentials:
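Luminescence from HiBiT-tagged endogenous HLA-B*08:01 served as the read-out of IFN-beta-induced MHC class I in CRISPR-engineered C25cl48 myoblasts. Cells received 4 ng/ml IFN-beta plus compound (high final 46 uM, […]) for 24 h.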

Test [4] in a line: Validation qHTS assay for inhibitors of Activation Induced Cytidine Deaminase (AID): UDG Counterscreen signal (AID 1347427). Further: 0% is about no effect. In a few lines:
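Counterscreen read of UDG activity (2 U/mL, 4/3x) in the FRET deamination format with AID (1 uM, 4/3x), DJC20/DJC23 substrates (250 nM, 4x), 4 h at room temperature. NaOH stop, fluorescence at 560 ex/665 em.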

Test [5] concerns the target Single-stranded DNA cytosine deaminase (Homo sapiens) (UniProt Q9GZX7). Put plainly: Validation qHTS assay for inhibitors of Activation Induced Cytidine Deaminase (AID): AID signal (AID 1347429). Further: on the % scale 0 is the no-effect control and ±100 the full control effect. In a few lines: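 Fluorescence at 540 nm excitation and 590 nm emission reports ssDNA cytosine deamination by AID, with UDG in the same well. Compound-treated reactions ran 4 hr at room temperature with DJC20/DJC23 substrate, followed by 30 min NaOH treatment.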

Test [6] is described as follows: Primary qHTS for inhibitors of La Crosse Virus (LACV) - induced cell death in SH-SY5Y cells (AID 1508616).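 Further: top concentration of the series differs between compounds; 0% = infected DMSO wells and 100% = uninfected DMSO wells; higher means more rescue of cells from virus-induced death.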 In a few lines: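 Protection against LACV-induced cell death is scored in SH-SY5Y cells exposed to compounds and virus (0.01 MOI) for 6 days. Data normalized to virus-infected DMSO wells and virus-free DMSO wells.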
Test [7] addresses Calcium and integrin-binding protein 1 (Homo sapiens) (UniProt Q99828). The test is described as follows: Primary qHTS for Identification of Calcium Integrin Binding Protein 1 (CIB1) Competitor (AID 1508620). Further: top concentration of the series differs between compounds; on the % scale 0 is the no-effect control and ±100 the full control effect. In a few lines: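 Fluorescence polarization competition: GST-tagged CIB1 (1 uM final) preincubated with compound 15 min at room temperature, then FITC-labelled alphaIIb peptide (100 nM final) added. After 15 min at room temperature, polarization read at Ex 480/Em 540.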

Test [8] can be described thus: Primary qHTS for small molecule stabilizers of the endoplasmic reticulum resident proteome: Secreted ER Calcium Modulated Protein (SERCaMP) assay (AID 1508630). Further: on the % scale 0 is the no-effect control and ±100 the full control effect. In a few lines: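 GLuc-SERCaMP-expressing SH-SY5Y cells, pretreated 16 h with compound, are challenged with thapsigargin to empty ER calcium stores; after 4 h, coelenterazine is added directly to the medium and luminescence is imaged.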

Test [9] is described as follows: qHTS to identify inhibitors of the type 1 interferon - major histocompatibility complex class I in skeletal muscle: primary screen against the NCATS Mechanism Interrogation Plate v5.0 (MIPE) Libary (AID 1347411).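 Further: plate controls were vehicle for no effect and reference inhibitor for full effect; nearly all actives have a fitted effect of over 65% in size.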 In a few lines: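 Luminescence from HiBiT-tagged endogenous HLA-B*08:01 served as the MHC class I read-out. CRISPR-engineered C25cl48 human myoblasts received 4.0 ng/ml IFN-beta plus compound for 24 hrs, with an 11-point, 1:3 series topping at 46 uM final.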

Test [10] concerns the target Protein phosphatase 1D (Homo sapiens) (UniProt O15297). Put plainly: RapidFire Mass Spectrometry qHTS Assay for Modulators of WT P53-Induced Phosphatase 1 (WIP1) (AID 1347424).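 Further: amount of dephosphorylated VEPPL-S-QETFS peptide product formed by WIP1; series mostly up to about 63 µM; plate controls were DMSO wells for no effect and GSK830371 inhibitor control at 10 µM for full effect.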 The essentials: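 10 nM WIP1 preincubated with compounds 1 hr at room temperature in pH 7.5 Tris buffer with 30 mM MgCl2, 1 mM TCEP; 2 uM VEPPL-pS-QETFS phosphopeptide for 5 min, formic acid quench; dephosphorylated product quantified by RapidFire MS against labelled standard.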

The target is the same in test [11]. Put plainly: Rhodamine-PBP qHTS Assay for Modulators of WT P53-Induced Phosphatase 1 (WIP1) (AID 1347425). Further: % of control where 0% means no effect. In a few lines: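 Read-out: Rhodamine-PBP fluorescence (ex 525/em 598 nm) for released Pi, read each minute for 11 min after adding 10 uM VEPPL-pS-QETFS; signal taken as f1 minus pre-substrate f0. Enzyme 5 nM WIP1 with 1 hr room-temperature compound preincubation.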

The nature of test [12]: qHTS for inhibitors of adenylyl cyclases using a fission yeast platform: a pilot screen against the NCATS LOPAC library (AID 1347410).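 Further: plate controls were DMSO vehicle for no effect and DPI positive control for full effect.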 The essentials: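 Fission yeast qHTS: CHP2027 cells (AC9-GNAS-PDE4D2, fbp1-GFP), 5x10^6 cells/mL working density, EMM + His/Lys/Ura; LOPAC at up to 57 µM final; 18 h dark, 30C; GFP by laser cytometry. DPI positive control, DMSO vehicle.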

Test [13] deals with Calcium and integrin-binding protein 1 (Homo sapiens) (UniProt Q99828). The test is described as follows: Validation qHTS for Identification of Calcium Integrin Binding protein 1 (CIB1) Competitor (AID 1508618). Further: on the % scale 0 is the no-effect control and ±100 the full control effect. The essentials: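 CIB1-GST (1 uM final) in 5 mM HEPES pH 7.4, 125 mM NaCl, 5 mM CaCl2, 0.01% Tween20 was preincubated 15 min at room temperature with compound (up to 114 uM), then FITC-alphaIIb peptide (100 nM) added for 15 min; fluorescence polarization read.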
Chain of Calcium and integrin-binding protein 1 (Homo sapiens) (Q99828 whole entry, looked up): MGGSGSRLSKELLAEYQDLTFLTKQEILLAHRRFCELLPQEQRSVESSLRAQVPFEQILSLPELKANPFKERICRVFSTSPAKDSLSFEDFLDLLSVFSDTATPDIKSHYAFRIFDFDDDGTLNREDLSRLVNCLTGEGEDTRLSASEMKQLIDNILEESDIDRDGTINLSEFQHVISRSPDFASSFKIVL

The nature of test [14]: Confirmatory qHTS for small molecule stabilizers of the endoplasmic reticulum resident proteome: Secreted ER Calcium Modulated Protein (SERCaMP) assay (AID 1508628). Further: nearly all actives have a fitted effect of over 40% in size. Further: potency means the concentration at half of the fitted maximal effect. In a few lines: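 SH-SY5Y cells stably expressing GLuc-SERCaMP, treated 16 h with compound (primary 1.53, 7.67, 38.3 uM; confirmation 11 concentrations, up to 76.6 uM), then 100 nM thapsigargin for 4 h. Secreted Gaussia luciferase in medium read by coelenterazine luminescence.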

Test [15] in a line: Cell Viability qHTS for small molecule stabilizers of the endoplasmic reticulum resident proteome (AID 1508629). The settings on record: cell viability counter-screen, 100 nM thapsigargin for final 4 h.
A short description of test [16]: Counterscreen qHTS for small molecule stabilizers of the endoplasmic reticulum resident proteome: GLuc-NoTag assay (AID 1508627).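 Further: series mostly up to about 76 µM; 0% = thapsigargin alone and -100% = DMSO vehicle control.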 In a few lines: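 SH-SY5Y cells stably expressing constitutively secreted GLuc without SERCaMP tag, exposed to compound for 19 hr, then to 100 nM thapsigargin for 4 hr at 37C. Medium luciferase was read by coelenterazine luminescence without lysis.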
For orientation: The purpose of a counterscreen is to sort out artefacts and off-target activity.

Chain of Protein phosphatase 1D (Homo sapiens) (O15297 whole entry, looked up): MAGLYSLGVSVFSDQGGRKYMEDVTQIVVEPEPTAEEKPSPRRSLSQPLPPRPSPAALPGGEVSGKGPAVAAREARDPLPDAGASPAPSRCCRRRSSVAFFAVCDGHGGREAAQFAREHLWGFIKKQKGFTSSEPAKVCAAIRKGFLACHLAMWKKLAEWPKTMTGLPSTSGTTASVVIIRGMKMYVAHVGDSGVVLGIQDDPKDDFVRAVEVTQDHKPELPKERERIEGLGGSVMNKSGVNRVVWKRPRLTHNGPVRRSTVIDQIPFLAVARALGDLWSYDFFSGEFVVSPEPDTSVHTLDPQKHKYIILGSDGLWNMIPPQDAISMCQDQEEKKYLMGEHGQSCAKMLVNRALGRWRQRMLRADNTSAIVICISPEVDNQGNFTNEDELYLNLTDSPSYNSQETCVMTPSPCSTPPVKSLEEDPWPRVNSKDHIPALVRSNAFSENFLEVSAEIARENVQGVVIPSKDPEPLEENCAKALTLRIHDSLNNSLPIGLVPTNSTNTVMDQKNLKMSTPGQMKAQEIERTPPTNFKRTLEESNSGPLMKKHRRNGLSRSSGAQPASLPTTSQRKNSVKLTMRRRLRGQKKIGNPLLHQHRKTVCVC
Chain of Lysine-specific demethylase 5B (Homo sapiens) (Q9UGL1 whole entry, looked up): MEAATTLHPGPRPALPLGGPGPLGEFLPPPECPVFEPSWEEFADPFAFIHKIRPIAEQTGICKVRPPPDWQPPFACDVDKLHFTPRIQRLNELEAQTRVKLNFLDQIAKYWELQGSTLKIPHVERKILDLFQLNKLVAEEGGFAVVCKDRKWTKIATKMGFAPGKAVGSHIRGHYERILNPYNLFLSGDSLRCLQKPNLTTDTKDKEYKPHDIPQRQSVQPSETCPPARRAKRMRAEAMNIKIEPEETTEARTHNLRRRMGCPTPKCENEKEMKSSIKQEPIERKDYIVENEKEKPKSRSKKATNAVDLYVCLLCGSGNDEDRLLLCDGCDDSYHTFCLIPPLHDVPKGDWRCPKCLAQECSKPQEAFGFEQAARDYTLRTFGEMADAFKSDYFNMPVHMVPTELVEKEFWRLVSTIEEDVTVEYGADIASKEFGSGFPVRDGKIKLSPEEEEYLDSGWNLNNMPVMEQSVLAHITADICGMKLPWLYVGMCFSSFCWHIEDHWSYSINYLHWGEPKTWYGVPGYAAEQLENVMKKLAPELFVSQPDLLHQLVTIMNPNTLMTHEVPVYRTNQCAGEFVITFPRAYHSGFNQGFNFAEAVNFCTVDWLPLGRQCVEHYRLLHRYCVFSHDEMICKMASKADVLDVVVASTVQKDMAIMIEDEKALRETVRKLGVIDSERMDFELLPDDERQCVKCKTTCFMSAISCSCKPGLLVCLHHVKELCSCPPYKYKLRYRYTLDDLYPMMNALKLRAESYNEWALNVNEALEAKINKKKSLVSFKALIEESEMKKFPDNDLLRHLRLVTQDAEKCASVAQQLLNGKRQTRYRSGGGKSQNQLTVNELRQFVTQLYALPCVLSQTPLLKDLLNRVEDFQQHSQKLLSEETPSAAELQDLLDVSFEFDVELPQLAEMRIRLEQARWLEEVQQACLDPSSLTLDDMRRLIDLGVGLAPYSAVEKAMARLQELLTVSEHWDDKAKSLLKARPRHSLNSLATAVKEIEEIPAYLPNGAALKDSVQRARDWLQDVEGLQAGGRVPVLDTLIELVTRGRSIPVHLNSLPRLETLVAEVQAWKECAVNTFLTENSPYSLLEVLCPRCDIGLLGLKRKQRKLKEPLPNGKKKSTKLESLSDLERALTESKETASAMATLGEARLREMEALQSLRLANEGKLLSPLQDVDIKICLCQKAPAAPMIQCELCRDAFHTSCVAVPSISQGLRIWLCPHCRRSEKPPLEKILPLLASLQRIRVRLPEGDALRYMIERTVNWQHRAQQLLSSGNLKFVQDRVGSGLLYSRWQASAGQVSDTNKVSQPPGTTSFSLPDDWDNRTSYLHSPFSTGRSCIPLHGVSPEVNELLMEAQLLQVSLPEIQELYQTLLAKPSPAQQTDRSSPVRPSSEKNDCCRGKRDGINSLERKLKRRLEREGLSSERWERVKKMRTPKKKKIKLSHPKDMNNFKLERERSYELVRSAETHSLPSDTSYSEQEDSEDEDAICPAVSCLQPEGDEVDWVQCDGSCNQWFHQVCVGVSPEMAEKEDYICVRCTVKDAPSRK
Chain of Single-stranded DNA cytosine deaminase (Homo sapiens) (Q9GZX7 whole entry, looked up): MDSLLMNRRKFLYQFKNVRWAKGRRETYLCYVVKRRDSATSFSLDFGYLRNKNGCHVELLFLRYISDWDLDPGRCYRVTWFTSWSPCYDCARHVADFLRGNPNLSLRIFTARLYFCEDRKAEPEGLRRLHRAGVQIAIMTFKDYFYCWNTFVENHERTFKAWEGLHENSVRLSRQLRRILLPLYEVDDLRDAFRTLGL

Regarding `COc1ccc(Cl)cc1C(=O)NCCc1ccc(S(=O)(=O)NC(=O)NC2CCCCC2)cc1`, the result in test [1], in test [6] and in test [7] was inactive. Also, the Potency entry in [2], in test [3], in test [4], in test [5] and in test [8] was “inactive” throughout.

Turning to `N=c1c[n+](N2CCOCC2)[n-]o1`, the call in test [1] and in test [6] was inactive. The Potency result in [2], in test [4], in test [5] and in test [8] was “inactive” in each case.

Turning to `Nc1ncnc2c1ncn2[C@@H]1O[C@H](CO)[C@@H](O)[C@H]1O`, the compound was classed as inactive in test [1], in [10], in [11], in test [6] and in test [7]. Moreover, the Potency result in test [2], in [9], in test [4], in test [5] and in [8] was “inactive” in each case.

On to `CC(CN1c2ccccc2Sc2ccccc21)N(C)C` (centres undefined), for which the compound was called inactive in test [1], in test [10], in test [11], in test [6] and in test [7]. Moreover, the Potency entry in test [2], in [4] and in test [5] was “inactive” each time.

With `NC(N)=NCCC[C@H](N)C(=O)O`, the result in [1] and in test [6] was inactive. In addition, the Potency result in test [2], in test [4], in test [5] and in test [8] was “inactive” each time. The figures for the activity change, negative = inhibition in test [3], in test [10] and in test [11] were -4.76% [at 3.83 µM], -3.57% [at 6.17 µM] and -0.0772% [at 4.81 µM], respectively.

`C#CCN(C)Cc1ccccc1`: the compound was called inactive in [1], in test [12], in [10], in test [11], in [6] and in test [13]. In addition, the result in test [7] was inactive. For the same compound, the Potency entry in test [2], in test [3], in test [4] and in test [5] was “inactive” throughout.

For the compound `OCCN1CCN(CCCN2c3ccccc3Sc3ccc(Cl)cc32)CC1`, the compound was called inactive in [1], in [10], in test [11] and in test [6]. For the same compound, the Potency result in [3], in [4], in test [5] and in test [8] was “inactive” throughout.

`C[C@]12CC[C@@H]3c4ccc(O)cc4CC[C@H]3[C@@H]1CCC2=O`: the compound was called inactive in [1], in test [10], in [11], in test [6] and in [7]. Besides, the Potency result in test [2], in test [3], in [4], in test [5] and in [8] was “inactive” throughout.

As for `CC(CN(C)C)CN1c2ccccc2CCc2ccccc21` (centres undefined), the outcome in test [1], in test [10], in test [11], in [6] and in [7] was inactive. Also, the Potency result in test [2], in test [3], in test [4] and in test [5] was “inactive” throughout.

On to `CCN(CC)CCNC(=O)c1cc(Cl)c(N)cc1OC`, for which the call in [1], in [10], in test [11], in test [6] and in test [7] was inactive. In addition, the Potency result in [2], in test [3], in test [4], in test [5] and in test [8] was “inactive” throughout.

`CC1=C(CC(=O)O)c2cc(F)ccc2/C1=C\c1ccc(S(C)(=O)=O)cc1`: the result in test [1], in test [11], in [6] and in test [7] was inactive. For the same compound, the Potency entry in test [2], in test [3], in test [4], in test [5] and in test [8] was “inactive” each time.

For the compound `C[C@](N)(Cc1ccc(O)cc1)C(=O)O`, the call in test [1] and in [6] was inactive. In addition, the Potency entry in test [2], in [4], in test [5] and in test [8] was “inactive” in each case. The results for the activity change, negative = inhibition in test [10], in [11] and in test [7] were 3.41% [at 6.17 µM], -0.695% [at 4.81 µM] and 5.16% [at 12.4 µM], respectively.

Regarding `CC1=C(/C=C/C(C)=C/C=C/C(C)=C/C(=O)O)C(C)(C)CCC1`, the compound was classed as inactive in test [1], in [10], in [11], in [6] and in test [7]. For the same compound, the Potency entry in test [2], in test [3], in test [9], in test [4], in test [5] and in test [8] was “inactive” each time.

In the case of `CN(C)CC[C@@H](c1ccc(Cl)cc1)c1ccccn1`, the call in [1], in test [12], in [10], in test [11] and in test [6] was inactive. Also, the Potency result in [2], in test [3], in [4], in [5] and in [8] was “inactive” in each case.

Regarding `CC(C)C(=O)c1c(C(C)C)nn2ccccc12`, the result in test [1], in [10], in test [11], in test [6] and in [7] was inactive. Further, the Potency entry in test [2], in [3], in test [4], in test [5] and in test [8] was “inactive” throughout.

Regarding `CN(C)CCC=C1c2ccccc2CCc2ccccc21`, the compound was called inactive in test [1], in test [10], in [11], in test [6] and in test [7]. The Potency entry in test [2], in test [3], in test [4], in test [5] and in [14] was “inactive” in each case.

`CC(C)(C)[C@]1(O)CCN2C[C@H]3c4ccccc4CCc4cccc(c43)[C@@H]2C1`: the outcome in test [1] and in test [6] was inactive. Moreover, the Potency result in [2], in test [4] and in [5] was “inactive” each time. Further, in test [14], the Potency was 12.6 µM (active). Further, the max response in [15] is 16.4%.

With `CN(C)CCOC(C)(c1ccccc1)c1ccccn1` (centres undefined), the call in test [1], in [12], in test [10], in [11], in test [6] and in test [7] was inactive. The Potency result in [2], in test [3], in [4], in [5] and in [8] was “inactive” throughout.

For the compound `CC(C(O)c1ccc(O)cc1)N1CCC(Cc2ccccc2)CC1` (centres undefined), the compound was called inactive in [1], in test [12], in test [10], in test [11], in test [6] and in test [13]. The outcome in [7] was inactive. The Potency entry in [2], in test [4], in [5], in [16] and in test [8] was “inactive” each time.

For `CC(=O)OCC(=O)[C@@]1(O)CC[C@H]2[C@@H]3CCC4=CC(=O)CC[C@]4(C)[C@H]3C(=O)C[C@@]21C`, the compound was classed as inactive in [1], in test [12], in test [11], in test [6] and in [7]. In addition, the Potency result in [2], in [3], in [9], in test [4], in test [5] and in test [8] was “inactive” in each case.
